HepG2 viability: HepG2 cytotoxicity, counter-screen for TGF-b inhibitors | HepG2 CAGA-GFP viability, ATP luminescence, 18 h | Potency, µM (highest dose often 46.1 µM), for inactives: at the top dose activity change, negative = cytotoxicity, actives largely listed as cytotoxic | 410,000 compounds, 0.76% hits | AID 588856; note: potency is the fitted concentration of half-maximal effect
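HepG2 CAGA-GFP cells (1000/well, DMEM with 1% FBS) received compound, then TGF-beta at 500 pg/mL final, and were incubated 18 hours at 37 degrees C. Viability was read by CellTiter-Glo luminescence. Media-only wells were set as complete cell-killing and DMSO as no toxicity.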
D3 ag: agonists of human D3 dopamine receptor. AID 652048. 410,000 compounds, 0.58% hits. P35462. D3R DiscoveRx beta-arrestin cells, luminescence, 90 min. max activation, %; in the data active = max activation above about 30%; note: 0% is about no effect
Target sequence (P35462 whole entry, looked up): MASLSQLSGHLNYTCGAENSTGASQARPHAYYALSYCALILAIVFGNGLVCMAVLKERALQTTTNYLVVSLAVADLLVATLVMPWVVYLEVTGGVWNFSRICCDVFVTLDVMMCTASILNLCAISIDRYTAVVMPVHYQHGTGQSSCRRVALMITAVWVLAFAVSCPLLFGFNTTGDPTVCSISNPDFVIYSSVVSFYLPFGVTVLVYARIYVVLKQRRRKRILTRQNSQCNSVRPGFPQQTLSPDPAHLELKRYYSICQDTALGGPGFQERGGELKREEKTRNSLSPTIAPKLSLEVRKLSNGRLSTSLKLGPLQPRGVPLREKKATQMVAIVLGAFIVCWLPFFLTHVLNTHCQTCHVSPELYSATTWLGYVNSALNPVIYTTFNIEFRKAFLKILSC
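Cells at 1500/well, incubated overnight, then treated with pinned compounds (dopamine as control) for 90 min at 37 degrees C. DiscoveRx reagent added for 30 - 60 minutes at room temperature; luminescence read.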
TGFb inhibitor: blocks TGF-b signaling | HepG2 CAGA-GFP TGF-b/SMAD3 reporter, GFP fluorescence, 18 h; TGF-beta stimulated, 500 pg/mL final | Potency, µM (titrated, usually from 46.1 µM), for the others: at the top dose activity, negative = inhibition, most hits filed as inhibitors | 410,000 compounds, 1.2% hits; note: potency is the fitted concentration of half-maximal effect; % is set by controls: 0 for no effect and ±100 for the full control effect; nearly all actives have a fitted effect of over 65% in size
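Using HEPG2 CAGA-GFP reporter cells at 1000 cells/well, we pinned test compounds, stimulated with recombinant TGF-beta (500 pg/mL final) and measured total well GFP after 18 h.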
ATXN2 expr inh: reduces ATXN2 reporter expression in HEK-293 cells | HEK-293 ATXN2-luciferase reporter, luminescence, 24 h | Potency, µM (highest dose often 57 µM), inactives show at the highest dose activity change, negative = inhibition, most hits filed as inhibitors | 360,000 compounds, 0.72% hits; note: potency is the fitted concentration of half-maximal effect; % is set by controls: 0 for no effect and ±100 for the full control effect; nearly all actives have a fitted effect of over 55% in size
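qHTS (up to 57 uM final) was run with 24 h compound exposure of reporter cells at 37 °C. Each well was multiplexed: SteadyGlo luminescence measured ATXN2-luciferase expression after a fluorogenic Gly-Phe-AFC viability readout (25 uM final).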
S2 tox: reduces viability in counter-screen for ATXN expression inhibitors; S2 cells (HEK-293 line with an ATXN2-luciferase reporter) viability, CellTiter-Fluor protease fluorescence, 24 h; Potency, µM (doses to about 56.7 µM), usual class: cytotoxic; 400,000 compounds, 0.49% hits; AID 651635; note: potency is the fitted concentration of half-maximal effect; nearly all actives have a fitted effect of over 40% in size
DRD3 antagonist: antagonists of human D3 dopamine receptor. P35462. D3R cells, DiscoveRx beta-arrestin luminescence, antagonist mode; hits give low values. max response, negative = inhibition, %. 360,000 compounds, 2.5% hits; in the data active = max response below about -50%; inconclusive = no clear call, values can overlap the other calls; note: % is set by controls: 0 for no effect and ±100 for the full control effect
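Cells expressing the human receptor were seeded at 1500 cells/well, incubated overnight at 37 degrees C in 5% CO2, then exposed to library compounds with dopamine controls for 90 minutes at 37 degrees C before luminescent detection.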
* marks the source's active call; other numbers are inactive results; i = inactive; ? = inconclusive; / = no result given. Hits are enriched below; roughly 4.8% of the tested compounds scored in any of these assays. Unless noted, calls come from the whole dose curve; as a rule, active = well fitted curve in the direction sought with a large enough effect; inconclusive = small, poorly fitted or top-dose-only effect, or another doubt; inactive = no such curve, though single readings can be large; an effect the other way counts as inactive or inconclusive.

SMILES | HepG2 viability | D3 ag | TGFb inhibitor | ATXN2 expr inh | S2 tox | DRD3 antagonist
COc1ccc(C2c3c(ncn(CCCO)c3=N)Oc3ccc4ccccc4c32)cc1OC (configuration not stated) | -63% | -3 | ? | ? | ? | ?
Cc1ccc(S(=O)(=O)N2CCOCC2)cc1NC(=O)CNCc1ccccn1 | -4% | 52* | 1% | -5% | i | 1
O=C(NCCN1CCCC1)c1ccccc1Cl | 6% | -20 | -5% | -10% | i | -15
Cc1[nH]n(-c2ccccc2)c(=O)c1C=Nc1ccc2[nH]c(=O)[nH]c2c1 | 2% | -8 | 58% | -1% | i | -7
CC(CN1CCN(CC(C)C(=O)c2ccccc2)CC1)C(=O)c1ccccc1 (configuration not stated) | -28% | -13 | 3% | 3% | i | -59*
O=C(NC1CCCC1)c1cn(C2CCCN(Cc3ccc4c(c3)OCCO4)C2)nn1 (configuration not stated) | / | / | / | / | i | /
Nc1nnc(SCC(=O)OCC(=O)c2ccccc2Br)s1 | -75% | -27 | 9% | -25% | i | -58*
COc1ccc(C(=O)NCCNC(C)=O)cc1S(=O)(=O)NCc1ccc(Cl)cc1 | -7% | 1 | -7% | / | / | ?
COc1cccc(NC(=O)N2CCCC2)c1 | 15% | 1 | 3% | / | i | 15
COc1cc(/C=C(\C#N)c2nc3ccccc3[nH]2)cc(Br)c1OCc1ccc(F)cc1 | -28% | -3 | 6% | -11% | i | -12
O=C(CCCOc1ccc(Cl)cc1Cl)N/N=C/c1ccccc1O | -34% | 6 | ? | 25µM* | ? | -20
CCOc1cc(S(=O)(=O)NCc2ccccc2)c(OCC)cc1-n1cnnn1 | -14% | 0 | 15% | 1% | i | -16
CCOc1ccc(-c2ccc(SC)nn2)cc1 | 13µM* | -9 | 17% | ? | i | -6
COc1cc(C(O)c2nc(-c3cccc(C(F)(F)F)c3)cs2)ccc1F (configuration not stated) | 11µM* | 3 | 13µM* | -27% | i | -18
CCc1cc(C(=O)NCc2c(C)ncc3c2CCN(C(=O)C2=CCCC2)C3)no1 | / | / | / | / | i | /
O=C(C[n+]1ccccc1)c1ccc(I)cc1 | 5% | / | 4% | / | / | /
Cc1cccc(C)c1-n1nnnc1C(C1CC1)N1CCN(C/C=C/c2ccccc2)CC1 (configuration not stated) | -10% | 1 | ? | ? | ? | -79*
CC1CCC(CN2C(Nc3ccccc3)=NC[C@@H]2Cc2ccccc2)CC1 (some centres not stated) | -37% | -5 | -7% | 16µM* | ? | -8
Cc1cccn2c(=O)c3cc(C(=O)NCc4ccco4)c(=N)n(CCc4ccccc4)c3nc12 | -39% | 10 | -1% | -17% | i | -11
COC(=O)c1cc(=O)n(Cc2cccs2)c(=Nc2ccc(F)cc2)s1 | -73% | -7 | ? | 21µM* | 27µM* | ?
C[C@H](CO)N1C[C@H](C)[C@@H](CN(C)CC2CCOCC2)Oc2cc(C#Cc3ccccc3F)ccc2S1(=O)=O | -21% | -5 | ? | ? | i | -11
O=C(NC1CC(=O)N(c2ccccc2)C1)c1ccc(S(=O)(=O)N2CCCCC2)cc1 (configuration not stated) | -8% | 5 | 1% | / | / | /
CN(c1ccc(Cl)cc1)S(=O)(=O)c1nnc(NC(=O)c2ccco2)s1 | 11% | -1 | ? | 5% | i | -72*
O=C(NCc1cccc(F)c1)c1cccc2c1C(=O)c1ccc(N3CCOCC3)cc1S2(=O)=O | -20% | 56* | -12% | 0% | i | 21
O=C(Nn1c(O)c(C=C2N=c3ccccc3=N2)sc1=S)c1cccc(Cl)c1 | -19% | -22 | 8% | -31% | i | -53*
O=C(Nc1cc(Cl)ccc1Cl)c1cc(S(=O)(=O)N2CCCc3ccccc32)ccc1F | -8% | -7 | 2% | 7% | i | /
COc1cc([C@@H]2c3cc4c(cc3[C@@H](O[C@@H]3O[C@@H]5CO[C@@H](C)O[C@H]5[C@H](O)[C@H]3O)[C@H]3COC(=O)[C@H]23)OCO4)cc(OC)c1O | -20% | 0 | 8% | 1.1µM* | ? | -21
